MsrA inhibitor: bovine MsrA enzyme inhibitors, primary screen, biochemical, absorbance, HTS. AID 651718, 2012. purified bovine MsrA, absorbance read-out. 360,000 tested, 0.75% active. Methionine sulfoxide reductase A (Bos taurus). inhibition, % at 15.5 µM; in the data active = inhibition above about 4.5%;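 note: 0% = vehicle wells with enzyme and 100% = reference inhibitor wells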
bovine MsrA act: bovine MsrA enzyme activators, primary screen, biochemical, absorbance, HTS; Methionine sulfoxide reductase A (Bos taurus); purified bovine MsrA, absorbance read-out; activation, % at 10.6 µM; 360,000 tested, 0.3% active; in the data active = activation above about 7.5%;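 note: 0% = vehicle and 100% = reference activator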
rCAG binder: binders of r(CAG) RNA repeats, primary screen, biochemical, fluorescence; r(CAG) RNA repeat, TO-PRO-1 dye displacement fluorescence; 370,000 tested, 1.3% active; AID 651821, 2012; inhibition, % at 3 µM;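 active = inhibition above the plate cutoff, the mean of all test compounds on that plate plus 3 SD, cut at about 35% in these data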;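 note: 0% = DMSO alone and 100% = 100 µM mitoxantrone as full dye displacement; higher means more dye released from RNA so lower well fluorescence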
PG9 binder: binders of HIV-1 gp120 antibody PG9, primary screen, biochemical, TR-FRET. 360,000 tested, 0.43% active. inhibition, % at 6.7 µM. TR-FRET gp120-PG9 antibody binding; in the data active = inhibition above about 8.5%
HGIII-sPLA2 inh: human group III sPLA2 inhibitors, primary screen, biochemical, QFRET, BODIPY PC-A2 liposome substrate; 370,000 tested, 0.56% active; Group 3 secretory phospholipase A2 (Homo sapiens), Q9NZ20; inhibition, % at 12.2 µM; QFRET BODIPY PC-A2 liposome hydrolysis, fluorescence;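 active = inhibition above mean plus 3 SD of compounds lying within the high and low control bounds, cut at about 19% in these data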;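 note: 0% = median of test compound wells and 100% = no enzyme DMSO wells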
Target sequence (Q9NZ20 whole entry, looked up): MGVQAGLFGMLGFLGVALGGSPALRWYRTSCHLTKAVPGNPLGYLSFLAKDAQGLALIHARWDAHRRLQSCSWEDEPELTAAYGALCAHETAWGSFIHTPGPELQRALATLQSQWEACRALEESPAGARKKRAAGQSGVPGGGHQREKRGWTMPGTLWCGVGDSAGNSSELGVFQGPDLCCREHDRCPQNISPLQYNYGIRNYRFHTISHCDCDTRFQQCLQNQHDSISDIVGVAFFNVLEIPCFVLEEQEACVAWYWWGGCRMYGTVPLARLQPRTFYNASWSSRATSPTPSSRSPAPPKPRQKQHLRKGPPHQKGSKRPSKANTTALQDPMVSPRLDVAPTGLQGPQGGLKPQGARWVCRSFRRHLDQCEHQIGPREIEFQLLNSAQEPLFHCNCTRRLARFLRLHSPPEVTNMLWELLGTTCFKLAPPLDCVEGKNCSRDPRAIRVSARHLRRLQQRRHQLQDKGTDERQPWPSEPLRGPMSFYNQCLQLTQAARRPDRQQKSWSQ
PG9 bind confirm: binders of anti-gp120 antibody PG9, confirmation, biochemical, TR-FRET; 1,500 tested, 90% active; shares compounds with PG9 binder; inhibition, % at 6.7 µM; TR-FRET PG9 antibody binding; AID 651571, 2012; in the data active = inhibition above about 9%
PGV04 counter: binders of control antibody PGV04, counter-screen for PG9 antibody binder project, biochemical, TR-FRET, distinct HIV envelope site; shares compounds with PG9 binder; TR-FRET PGV04 antibody-gp120 binding; inhibition, % at 6.7 µM; 1,500 tested, 95% active; in the data active = inhibition above about 9.5%
PG9 bind DR: small-molecule binders of antibody PG9, dose response, biochemical, TR-FRET, HIV-1 gp120 antibody; shares compounds with PG9 binder; TR-FRET PG9 antibody-gp120 binding inhibition; IC50, µM; 95 tested, under 10 active; AID 651848, 2012; in the data active = IC50 below about 10 µM
PGV04 DR counter: binders of control antibody PGV04, dose response, counter-screen for PG9 antibody binder project, biochemical, TR-FRET, distinct HIV envelope site; 95 tested, 20% active; IC50, µM; AID 651937, 2012; shares compounds with PG9 binder; TR-FRET binding to control antibody PGV04
PG126 DR counter: binders of control antibody PG126, dose response, counter-screen for PG9 antibody binder project, biochemical, TR-FRET, distinct HIV envelope site; 95 tested, 20% active; shares compounds with PG9 binder; IC50, µM; TR-FRET binding to antibody PG126, counterscreen
Numbers without * were called inactive; i = inactive; . = no result shown. Only some compounds are listed: those with a hit (about 3.2% of all), similar ones and a draw of the others. Cut-off read from the data, not from the text of the source, unless noted: active = IC50 below about 9 µM; inactive = the rest.

SMILES | MsrA inhibitor | bovine MsrA act | rCAG binder | PG9 binder | HGIII-sPLA2 inh | PG9 bind confirm | PGV04 counter | others
COc1ccc(-c2c(C)sc(NC(=O)c3ccnn3C)c2C#N)cc1 | 1.2 | -4.4 | 6.5 | 51.7* | 5.2 | 59.6* | 60.8*
COc1cccc(N2CCN(C(=O)CCCCCn3c(=S)[nH]c4cc5c(cc4c3=O)OCO5)CC2)c1 | 1.4 | -3.7 | 4.0 | 3.0 | 1.4 | . | .
S=c1[nH]nc(-c2ccccn2)n1/N=C/c1ccc(-c2ccccc2Br)o1 | 1.6 | 0.7 | 11.7 | 15.2* | 4.1 | 7.7 | 25.1*
NC(=O)/C(N=Nc1ccccc1)=N/Nc1ccccc1 | 3.8 | 1.8 | 4.2 | -1.7 | 8.0 | . | .
O=C1N=C(N2CCCCC2)S/C1=C\c1ccncc1 | 2.2 | -2.9 | -1.8 | 0.8 | 0.2 | . | .
COc1ccc(-n2c(SCC(=O)C(C)(C)C)nc3c(sc(=S)n3-c3ccccc3)c2=O)c(OC)c1 | 1.9 | -1.8 | 11.0 | -2.2 | -14.7 | . | .
Cc1ccc(NC(=O)Cn2cc(S(=O)(=O)c3ccc(C)cc3)c(=O)c3cc(F)ccc32)cc1 | -0.2 | 0.5 | 9.1 | 12.8* | -5.1 | 36.4* | 62.3*
O=C(CNC(=O)c1ccc(Br)cc1)c1ccc(Br)cc1 | 2.9 | 4.2 | -2.4 | 11.2* | 2.4 | 17.9* | 25.6*
CC1(C)CC(=O)c2sc(NS(=O)(=O)c3ccccc3)nc2C1 | 2.6 | 0.1 | 4.4 | 0.1 | -1.4 | . | .
Cc1ccc(NC(=O)[C@@H]2CC(=O)O[C@@H]2c2ccccc2)c(C)c1 | . | . | -0.3 | . | 9.4 | . | .
Cc1cnc(NC(=O)CCCSc2nc3ccccc3s2)s1 | -0.7 | -1.9 | -0.8 | 13.4* | 2.4 | 18.0* | 24.6*
Cc1csc(NC(=O)c2cc(C)nc3ccccc23)n1 | 0.6 | -5.6 | -0.5 | -2.0 | -2.2 | . | .
CCn1c(-c2cccs2)nc2ccccc21 | 1.9 | 2.6 | -0.3 | 0.3 | 4.8 | . | .
COc1ccc(C(=O)CSc2nnc(-c3cc(C)on3)o2)cc1 | 0.3 | -4.7 | 6.5 | 18.5* | -22.6 | 23.4* | 49.0*
O=C(Nc1ccc2c(c1)C(=O)N(c1ccccc1)C2=O)c1cccs1 | 0.2 | -0.8 | 1.7 | 21.7* | 0.3 | 28.6* | 40.4*
O=S1(=O)CC2c3ccccc3CCN2CN1CCc1ccccc1 (centres undefined) | . | . | -0.1 | . | 5.0 | . | .
Cc1cc(C)c(Cn2c(=O)n(CCCC(=O)NCc3ccco3)c(=O)c3sccc32)c(C)c1 | 0.5 | -0.8 | 0.7 | 18.5* | 1.4 | 21.3* | 25.5*
CCOc1cc(/C=C2\C(=N)N3N=C(N4CCCCC4)SC3=NC2=O)ccc1OC(=O)c1ccco1 | -0.3 | -0.1 | 29.8 | -0.8 | -6.3 | . | .
CC(C)CC(=O)NC(=S)Nc1sc2c(c1C(N)=O)CCC2 | 1.5 | -4.2 | 0.4 | 17.2* | 18.1 | 26.2* | 33.1*
CCCCN(C)S(=O)(=O)c1ccc2[nH]c(=O)oc2c1 | . | . | 4.8 | . | -2.6 | . | .
NS(=O)(=O)c1ccc(NC(=O)/C=C/c2cccc(Cl)c2)cc1 | 0.7 | -3.2 | 7.0 | -0.3 | -25.4 | . | .
O=C(CCc1ccccc1)Nc1nc2ccc(S(=O)(=O)N3CCOCC3)cc2s1 | -0.2 | -6.9 | 6.7 | 11.7* | -4.6 | 21.8* | 31.2*
CC(=O)c1sc(Nc2cccc3ccccc23)nc1C | 2.5 | -5.0 | -2.0 | -0.4 | 5.5 | . | .
Clc1ccc(-c2cn(-c3nc4ccccc4s3)nn2)cc1 | -1.2 | -3.6 | 3.4 | 1.0 | 3.4 | . | .
COc1ccc2oc(C(=O)Nc3nc(C)cs3)c(C)c2c1 | 2.1 | -4.0 | 8.9 | 8.8* | 5.8 | 13.2* | 17.1*
SMILES | MsrA inhibitor | bovine MsrA act | rCAG binder | PG9 binder | HGIII-sPLA2 inh | PG9 bind confirm | PGV04 counter | others
O=C(Cn1cccc1C(=O)c1ccccc1)NCCc1ccc(Cl)cc1 | -0.7 | -3.0 | -5.6 | 9.4* | 1.2 | 7.1 | 10.4*
Cc1ccc(-n2c(=O)c3sccc3n(CC(=O)NCc3ccco3)c2=O)cc1F | -0.3 | -0.8 | 0.8 | 9.4* | -1.8 | 12.2* | 19.3*
O=C(/C=C/c1ccc(-c2ccccc2)cc1)NC1=NCCS1 | . | . | . | . | -2.1 | . | .
COCCNC(=O)CSc1cc(-c2ccccc2)c2ccc(OC)cc2n1 | 0.0 | -3.4 | -6.2 | 15.8* | -11.9 | 21.4* | 25.5*
COc1cccc(CNC(=O)CCCn2c(=S)[nH]c3cc4c(cc3c2=O)OCO4)c1 | 0.4 | -3.5 | -0.5 | 27.6* | 7.8 | 15.2* | 22.8*
Cc1ccc(NC(=O)C2CCCC2)cc1Cl | 0.2 | -4.8 | -3.0 | -1.9 | -2.1 | . | .
O=[N+]([O-])c1ccc(NNC(=S)Nc2ccc(F)cc2)cc1 | 1.9 | 1.9 | 16.9 | -1.6 | 0.5 | . | .
FC(F)(F)c1ccc(Cn2ccc3ccc(-c4ccc5ccn(Cc6ccc(C(F)(F)F)cc6)c5c4)cc32)cc1 | . | . | 12.3 | . | 1.6 | . | .
Cc1ccc(OCCC(=O)OCC(=O)c2ccc3c(c2)NC(=O)CO3)cc1 | -0.7 | -1.6 | 6.1 | 26.6* | -5.1 | 19.6* | 37.8*
CCOC(=O)c1cccc(NC(=O)CN(C)S(=O)(=O)c2ccc(Br)s2)c1 | . | . | 1.9 | . | -15.1 | . | .
O=C(CCCn1c(=S)[nH]c2cc3c(cc2c1=O)OCO3)NCc1ccccc1Cl | 1.1 | -0.6 | 3.7 | 18.7* | 13.2 | 21.3* | 20.8* | PG9 bind DR=>67.1;PGV04 DR counter=i;PG126 DR counter=i
Cc1ccc(CNC(=O)C(=O)NCC(c2ccco2)N2CCOCC2)cc1 (centres undefined) | 0.1 | -10.5 | -0.9 | -0.9 | -5.8 | . | .
